# Laboratory results from PubChem BioAssay (NCATS).
# “And” between values parts separate entries of the source, which are not always exact repeats. Identical values can stand only once. Inconclusive results are not listed. A number with no mark means an inactive call. The source made the active and inactive calls. Calls come from the whole dose curve; as a rule, active = well fitted curve in the direction sought with a large enough effect; inconclusive = small, poorly fitted or top-dose-only effect, or another doubt; inactive = no such curve, though single readings can be large; an effect the other way counts as inactive or inconclusive.
# What was measured:
# CRL-7250 = normal cell line; assay: Cytotoxic Profiling of Annotated Libraries Using Quantitative High-Throughput Screening (AID 1296008); conditions: Five cell lines viability, CellTiter-Glo ATP luminescence, 48-72 h; max response: stronger effect = lower value; note: nearly all actives have a fitted effect of over 60% in size
# Procedure, shortened: (§1)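 Cytotoxicity was measured as CellTiter-Glo ATP luminescence, read after 10 min at room temperature. Compound treatment of the cells lasted 48 or 72 hr at 37 degrees Celsius in a qHTS format.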
# HEK293 = assay: as above; conditions: Five cell lines viability, CellTiter-Glo ATP luminescence, 48-72 h; max response: stronger effect = lower value
# Procedure, shortened: as §1
# HaCat [1] = assay: as above; conditions: Five cell lines viability, CellTiter-Glo ATP luminescence, 48-72 h; max response: stronger effect = lower value
# Procedure, shortened: as §1
# KB-3-1 = assay: as above; conditions: Five cell lines viability, CellTiter-Glo ATP luminescence, 48-72 h; max response: stronger effect = lower value
# Procedure, shortened: as §1
# MCC-13 = assay: qHTS assay to identify novel small-molecules to repurpose for Merkel cell carcinoma treatment (AID 1296009); conditions: MCC and control cell lines, CellTiter-Glo viability, 72 h; series mostly up to 46 µM; note: nearly all actives have a fitted effect of over 60% in size
# Procedure, shortened: (§2)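 72 hr, 37 degree celsius; NPC 8-pt / MIPE 11-pt dose response; compound pinned in DMSO; CellTiter-Glo, 10 min RT, luminescence; normalized to no-cell and DMSO controls.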
# MCC-26 = assay: as above; conditions: MCC and control cell lines, CellTiter-Glo viability, 72 h; series mostly up to 46 µM
# Procedure, shortened: as §2
# MKL-1 = assay: as above; conditions: MCC and control cell lines, CellTiter-Glo viability, 72 h; series mostly up to 46 µM
# Procedure, shortened: as §2
# WaGa = assay: as above; conditions: MCC and control cell lines, CellTiter-Glo viability, 72 h; series mostly up to 46 µM
# Procedure, shortened: as §2
# NIH3T3 [2] = assay: Cytotoxic Profiling of Annotated Libraries Using Quantitative High-Throughput Screening (AID 1296008); conditions: Five cell lines viability, CellTiter-Glo ATP luminescence, 48-72 h; max response: stronger effect = lower value; note: nearly all actives have a fitted effect of over 60% in size
# Procedure, shortened: as §1
# UISO = assay: qHTS assay to identify novel small-molecules to repurpose for Merkel cell carcinoma treatment (AID 1296009); conditions: MCC and control cell lines, CellTiter-Glo viability, 72 h; series mostly up to 46 µM; note: nearly all actives have a fitted effect of over 60% in size
# Procedure, shortened: as §2
# MKL-2 = assay: as above; conditions: MCC and control cell lines, CellTiter-Glo viability, 72 h; series mostly up to 46 µM
# Procedure, shortened: as §2
# HACAT [3] = assay: as above; conditions: MCC and control cell lines, CellTiter-Glo viability, 72 h; at 44.8 µM (top of the series) unless noted
# Procedure, shortened: as §2
# NIH3T3 [4] = assay: as above; conditions: MCC and control cell lines, CellTiter-Glo viability, 72 h; at 44.8 µM (top of the series) unless noted
# Procedure, shortened: as §2
# CASKI = assay: Primary qHTS to identify gynecologic anti-cancer compounds using libraries of approved drugs and bioactive compounds (AID 1345084); conditions: Gynecologic cancer cell panel viability, ATPlite luminescence, 48 h; series mostly up to 57.5 µM; note: nearly all actives have a fitted effect of over 55% in size
# Procedure, shortened: (§3)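 Five-concentration response, 48 h; readout is ATP-driven luciferase luminescence.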
# Es-2 = assay: as above; conditions: Gynecologic cancer cell panel viability, ATPlite luminescence, 48 h; series mostly up to 57.5 µM
# Procedure, shortened: as §3
# HeLa = assay: as above; conditions: Gynecologic cancer cell panel viability, ATPlite luminescence, 48 h; series mostly up to 57.5 µM
# Procedure, shortened: as §3
# Hek293T = assay: as above; conditions: Gynecologic cancer cell panel viability, ATPlite luminescence, 48 h, control line for the selectivity index; series mostly up to 57.5 µM
# Procedure, shortened: as §3
# JEG-3 = assay: as above; conditions: Gynecologic cancer cell panel viability, ATPlite luminescence, 48 h; series mostly up to 57.5 µM
# Procedure, shortened: as §3
# C33A = assay: as above; conditions: Gynecologic cancer cell panel viability, ATPlite luminescence, 48 h; series mostly up to 57.5 µM
# Procedure, shortened: as §3
# % is set by controls: 0 for no effect and ±100 for the full control effect; potency is the fitted concentration of half-maximal effect.
compound,measurement,setting,value
CCOc1cc2ncc(C#N)c(Nc3ccc(OCc4ccccn4)c(Cl)c3)c2cc1NC(=O)C=CCN(C)C,Potency,CRL-7250,1.05 µM (active)
same,Potency,HEK293,3320 nM (active)
same,Potency,HaCat [1],0.0053 µM (active)
same,max response,KB-3-1,-18.5%
same,Potency,MCC-13,inactive
same,Potency,MCC-26,inactive
same,Potency,MKL-1,inactive
same,Potency,WaGa,inactive
COc1cc(N2CCC(C(N)=O)CC2)ccc1Nc1nc(N)c(Cl)c(Nc2ccccc2S(=O)(=O)C(C)C)n1,outcome,CRL-7250,inactive
same,Potency,HEK293,1480 nM (active)
same,max response,HaCat [1],-18.3%
same,max response,KB-3-1,2.09%
same,Potency,NIH3T3 [2],3.72 µM (active)
same,Potency,MCC-13,inactive
same,Potency,UISO,5900 nM (active)
same,Potency,WaGa,16600 nM (active)
O=C1NC(=O)C(=Cc2ccc3nccc(-c4ccncc4)c3c2)S1,Potency,CRL-7250,0.0526 µM (active)
same,Potency,HEK293,74.3 nM (active)
same,Potency,KB-3-1,0.148 µM (active)
same,Potency,NIH3T3 [2],0.209 µM (active)
same,Potency,MCC-13,1870 nM (active)
same,Potency,MCC-26,2960 nM (active)
same,Potency,MKL-1,1480 nM (active)
same,Potency,MKL-2,469 nM (active)
same,Potency,UISO,743 nM (active)
same,Potency,WaGa,833 nM (active)
Cc1cnc(Nc2ccc(N3CCN(C)CC3)cc2)nc1Nc1cccc(S(=O)(=O)NC(C)(C)C)c1,Potency,CRL-7250,1.48 µM (active)
same,Potency,HEK293,4690 nM (active)
same,Potency,HaCat [1],0.296 µM (active)
same,Potency,NIH3T3 [2],4.18 µM (active)
same,Potency,MCC-13,16600 nM (active)
same,Potency,MKL-1,10500 nM (active)
same,Potency,MKL-2,10500 nM (active)
same,Potency,WaGa,11800 nM (active)
O=C(c1ccc(F)cc1)N1CCC[C@H](c2nc(-c3ccc(F)cc3)no2)C1,max response,CRL-7250,3.37%
same,max response,HEK293,-0.935%
same,outcome,HaCat [1],inactive
same,outcome,NIH3T3 [2],inactive
same,outcome,HACAT [3],inactive
same,Potency,MCC-13,inactive
same,Potency,MCC-26,inactive
same,Potency,MKL-1,inactive
same,Potency,MKL-2,inactive
same,outcome,NIH3T3 [4],inactive
same,Potency,UISO,inactive
same,Potency,WaGa,inactive
CO[C@@H]1[C@@H](O)[C@H](O)[C@@H](n2c3c(Cl)cccc3c3c4c(c5c6cccc(Cl)c6[nH]c5c32)C(=O)NC4=O)O[C@@H]1CO,Potency,CRL-7250,3.72 µM (active)
same,Potency,HEK293,662 nM (active)
same,Potency,HaCat [1],3.32 µM (active)
same,Potency,KB-3-1,2.96 µM (active)
same,Potency,NIH3T3 [2],1.66 µM (active)
same,Potency,MCC-26,1180 nM (active)
same,Potency,MKL-1,332 nM (active)
same,Potency,MKL-2,935 nM (active)
same,Potency,UISO,264 nM (active)
same,Potency,WaGa,166 nM (active)
COc1cc2c(Nc3ccc(Cl)c(Cl)c3F)ncnc2cc1OCC1C[C@@H]2CN(C)C[C@H]2C1,Potency,CRL-7250,9.35 µM (active)
same,Potency,HEK293,4690 nM (active)
same,max response,HaCat [1],-106%
same,Potency,KB-3-1,5.9 µM (active)
same,Potency,MKL-1,7430 nM (active)
same,Potency,UISO,4180 nM (active)
same,Potency,WaGa,18700 nM (active)
N[C@H]1CN(c2c(F)cc3c(=O)c(C(=O)O)cn(C4C[C@@H]4F)c3c2Cl)CC12CC2 (some centres not stated),max response,CRL-7250,-23.8%
same,max response,HEK293,-9.37%
same,max response,KB-3-1,-14.1%
same,outcome,NIH3T3 [2],inactive
same,Potency,MCC-13,inactive
same,Potency,MCC-26,inactive
same,Potency,MKL-1,inactive
same,Potency,MKL-2,inactive
same,outcome,NIH3T3 [4],inactive
same,Potency,UISO,inactive
same,Potency,WaGa,inactive
same,Potency,CASKI,inactive
same,Potency,Es-2,inactive
same,Potency,HeLa,inactive
same,Potency,Hek293T,inactive
same,Potency,JEG-3,inactive
COc1cc2c(cc1OC)[C@@H]1C(=O)c3ccc4c(c3O[C@@H]1CO2)C=CC(C)(C)O4,Potency,CRL-7250,0.0148 µM (active)
same,Potency,HEK293,52.6 nM (active)
same,max response,HaCat [1],-2.92%
same,Potency,MCC-13,inactive
same,Potency,MCC-26,inactive
same,Potency,MKL-1,1870 nM (active)
same,Potency,MKL-2,935 nM (active)
same,Potency,WaGa,662 nM (active)
Cn1cc(-c2cnn3c(N)c(Br)c([C@H]4CCCNC4)nc23)cn1,Potency,CRL-7250,20.9 µM (active)
same,Potency,HEK293,418 nM (active)
same,Potency,KB-3-1,10.5 µM (active)
same,Potency,NIH3T3 [2],0.662 µM (active)
same,Potency,MCC-13,inactive
same,Potency,MCC-26,inactive
same,Potency,MKL-2,1320 nM (active)
same,Potency,WaGa,1320 nM (active)
CCc1nc(-c2cccc(C)c2)c(-c2ccnc(NC(=O)c3ccccc3)c2)s1,outcome,CRL-7250,inactive
same,Potency,HEK293,14800 nM (active)
same,max response,HaCat [1],-12.8% and -8.84%
same,max response,KB-3-1,-16.2%
same,Potency,MCC-13,inactive
same,Potency,MCC-26,inactive
same,Potency,C33A,inactive
same,Potency,CASKI,inactive
same,Potency,Es-2,inactive
same,Potency,HeLa,inactive
same,Potency,Hek293T,inactive
same,Potency,JEG-3,inactive
CC(C)N1[N]C(=C2C=c3cc(O)ccc3=N2)c2c(N)ncnc21,Potency,CRL-7250,0.0418 µM (active)
same,Potency,HEK293,469 nM (active)
same,Potency,HaCat [1],11.8 µM (active)
same,Potency,KB-3-1,1.18 µM (active)
same,Potency,NIH3T3 [2],0.526 µM (active)
same,Potency,MKL-1,10500 nM (active)
same,Potency,UISO,833 nM (active)
same,Potency,WaGa,5900 nM (active)
Cc1ncc(-c2ccnc(Nc3ccc(S(C)(=O)=O)cc3)n2)n1C(C)C,Potency,CRL-7250,3.72 µM (active)
same,Potency,HEK293,4610 nM (active)
same,Potency,HaCat [1],8.33 µM (active) and 5.8 µM (active)
same,Potency,KB-3-1,5.26 µM (active) and 5.17 µM (active)
same,Potency,NIH3T3 [2],13.2 µM (active)
same,Potency,CASKI,7080 nM (active)
same,Potency,Es-2,10000 nM (active)
same,Potency,HeLa,7080 nM (active)
same,Potency,Hek293T,5010 nM (active)
same,Potency,JEG-3,inactive
FC(F)c1nc2ccccc2n1-c1nc(N2CCOCC2)nc(N2CCOCC2)n1,Potency,CRL-7250,590 nM (active) and 1.16 µM (active)
same,Potency,HEK293,1460 nM (active)
same,Potency,HaCat [1],3.26 µM (active)
same,Potency,KB-3-1,2.59 µM (active)
same,Potency,NIH3T3 [2],662 nM (active) and 1.64 µM (active)
same,Potency,MCC-13,inactive
same,Potency,CASKI,2240 nM (active)
same,Potency,Es-2,14100 nM (active)
same,Potency,Hek293T,2240 nM (active)
CCOC(=O)N1CCN([N+]([O-])=NOc2ccc([N+](=O)[O-])cc2C#N)CC1,Potency,CRL-7250,5.26 µM (active)
same,Potency,HEK293,3320 nM (active)
same,max response,HaCat [1],-20.9%
same,Potency,KB-3-1,16.6 µM (active)
same,Potency,MCC-13,2640 nM (active)
same,Potency,MKL-1,1660 nM (active)
same,Potency,MKL-2,1180 nM (active)
same,Potency,WaGa,3720 nM (active)
